This is an account of results in PubChem BioAssay.

A short description of experiment [1]: small molecules captured by biotinylated probe aFSTL3 – biochemical, small-molecule microarray, fluorescence 635/667, stem cell growth factor project, primary screen (AID 1064).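 Note: measures binding of the biotinylated anti-FSTL3 antibody to printed compounds.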 The settings on record: higher = more signal.
Experiment [2] in a line: binders from COS7 lysate, DM2A8 probe, primary screen, torsin A project, cell lysate, small-molecule microarray, fluorescence 635/667 (AID 1065). The note with it: higher = more signal, COS7 lysate expressing mutant human TOR1A.
A short description of experiment [3]: small molecules captured by biotinylated probe aFGF2 – biochemical, small-molecule microarray, fluorescence 635/667, stem cell growth factor project, primary screen (AID 1067).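 Note: measures binding of biotinylated aFGF2 protein to printed compounds on slides; z-score merges feature fluorescence and signal-to-noise across triplicate slides.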 The note with it: higher = more signal.
Experiment [4] can be described thus: small molecules captured by biotinylated probe aFGF10 – biochemical, small-molecule microarray, fluorescence 635/667, stem cell growth factor project, primary screen (AID 1071).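 Note: score merges 667 nm spot intensity and signal to noise from triplicate slides.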 The settings on record: higher = more signal.
The target in experiment [5] is Neurogenic locus notch homolog protein 2 (Homo sapiens) (UniProt Q04721). Kind of experiment: small molecules binding Notch2 protein – biochemical, small-molecule microarray, 635 nm fluorescence, stem cell growth factors, primary screen (AID 1073). The settings on record: higher = more signal.
Experiment [6] has as its target Pro-neuregulin-1, membrane-bound isoform (Homo sapiens) (UniProt Q02297). Kind of experiment: small molecules binding neuregulin-1 protein – biochemical, small-molecule microarray, fluorescence 635/667, psychiatric disease protein project, primary screen (AID 1075).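 Note: score combines 667 nm spot fluorescence with signal to noise.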 The note with it: NRG1 binding, 635 nm fluorescence, higher = more signal.
Experiment [7] concerns Neuregulin-1 EGF-like domain. As to the kind of experiment: small molecules binding NRG1 EGF domain – biochemical, small-molecule microarray, 635 nm fluorescence, primary screen (AID 1081).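 Note: binding of the protein to compounds printed on small-molecule microarray slides.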 The note with it: higher = more signal.
Experiment [8] in a line: FRG1 expression reporter modulators in myotubes – cell-based, C2C12 myotubes, firefly/Renilla luciferase, luminescence, FRG1 inhibition for FSHD, primary screen (AID 1084). The settings on record: FRG1 promoter luciferase, higher = more signal, called active from +8 up or from −8 down.
Experiment [9] in a line: small molecules captured by biotinylated probe aFST – biochemical, small-molecule microarray, fluorescence 635/667, stem cell growth factor project, primary screen (AID 1086).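 Note: score merges 667 nm fluorescence with signal-to-noise of each printed compound spot.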 The note with it: higher = more signal.
Experiment [10] is described as follows: binders of probe aHhip on microarray, primary screen, stem cell growth factor project, biochemical, small-molecule microarray, fluorescence 635/667 (AID 1087).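 Note: score merges spot fluorescence at 667nm with spot signal to noise ratio.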 The note with it: higher = more signal.
The test system of experiment [11] is PRMT1 (protein arginine N-methyltransferase 1). As to the kind of experiment: small molecules binding arginine methyltransferase PRMT1 – biochemical, small-molecule microarray, 635 nm fluorescence, primary screen (AID 1088).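 Note: binding of Prmt1 protein to compounds spotted on small-molecule microarray slides.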 The settings on record: higher = more signal.
Experiment [12] is described as follows: growth effects on S. cerevisiae YJM789 – YJM789 clinical isolate, OD600, 24 h, basal, primary screen (AID 1089).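 Note: growth of clinical yeast isolate S. cerevisiae YJM 789 seeded 1000 cells per well; test concentration not given here.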 The settings on record: higher = more signal, called active from +8 up or from −8 down.
Experiment [13] in a line: S. pombe growth modifiers, basal conditions – strain 972, OD600, 24 h, no modulator, primary screen (AID 1090).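 Note: basal condition with compound alone and no growth modifier present; test concentration not given here.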 The settings on record: S. pombe 972 growth, higher = more signal, called active from +8 up or from −8 down.
Experiment [14] can be described thus: budding yeast growth modifiers under rapamycin – strain BY4716, OD600, 96 h, primary screen (AID 1091). Note: test concentration not given here. The settings on record: S. cerevisiae BY4716 + rapamycin, higher = more signal, called active from +8 up or from −8 down.
The target in experiment [15] is Torsin-1A-interacting protein 2 (Homo sapiens) (UniProt Q8NFQ8). As to the kind of experiment: small molecules binding lysate-expressed LULL1 – cell lysate, human LULL1 lysate, 635/667 nm fluorescence, primary screen (AID 1092).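 Note: probe is lysate of COS7 cells overexpressing human LULL1; score merges per-feature 667 nm fluorescence with signal-to-noise.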 The settings on record: small-molecule microarray, hLULL1 lysate binding, 635 nm fluorescence; higher = more signal.
Experiment [16] can be described thus: optical density change of DRC41 E. coli – strain DRC41, OD650, 24 h, E. coli filamentation project, primary screen (AID 1093).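 Note: MC1000 strain lacking acrAB efflux and sulA so SOS filamentation is blocked; test concentration not given here.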 The settings on record: E. coli DRC41 growth, higher = more signal, called active from +8 up or from −8 down.
The nature of experiment [17]: probe aLefty2 binding to arrayed compounds – biochemical, biotinylated probe, 635/667 nm fluorescence, primary screen (AID 1094).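 Note: score merges spot fluorescence near 667 nm with spot signal-to-noise ratio.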 The note with it: small-molecule microarray, higher = more signal.
Experiment [18] has as its system Noggin (protein binding on small-molecule microarray). Kind of experiment: small molecules binding Noggin protein – biochemical, 635/667 nm fluorescence, primary screen (AID 1095).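 Note: score merges 667 nm feature fluorescence with signal to noise over triplicate slides.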 The settings on record: 635 nm fluorescence, higher = more signal.
Experiment [19] has as its target Neurogenic locus notch homolog protein 3 (Homo sapiens) (UniProt Q9UM47). As to the kind of experiment: small molecules binding NOTCH3 protein – biochemical, 635/667 nm fluorescence, primary screen (AID 1096). The settings on record: small-molecule microarray, 635 nm fluorescence, higher = more signal.
The nature of experiment [20]: probe aEGFR binding to arrayed compounds – biochemical, biotinylated probe, 635/667 nm fluorescence, primary screen (AID 1097).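 Note: probe is a biotinylated anti-EGFR antibody binding compounds printed on slides; score combines fluorescence near 667 nm and signal to noise of each spot.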 The settings on record: small-molecule microarray, higher = more signal.

SMILES strings stand for the structures. Calls of active or inactive are those of the source.

Sequence of Torsin-1A-interacting protein 2 (Homo sapiens) (Q8NFQ8 whole entry, looked up): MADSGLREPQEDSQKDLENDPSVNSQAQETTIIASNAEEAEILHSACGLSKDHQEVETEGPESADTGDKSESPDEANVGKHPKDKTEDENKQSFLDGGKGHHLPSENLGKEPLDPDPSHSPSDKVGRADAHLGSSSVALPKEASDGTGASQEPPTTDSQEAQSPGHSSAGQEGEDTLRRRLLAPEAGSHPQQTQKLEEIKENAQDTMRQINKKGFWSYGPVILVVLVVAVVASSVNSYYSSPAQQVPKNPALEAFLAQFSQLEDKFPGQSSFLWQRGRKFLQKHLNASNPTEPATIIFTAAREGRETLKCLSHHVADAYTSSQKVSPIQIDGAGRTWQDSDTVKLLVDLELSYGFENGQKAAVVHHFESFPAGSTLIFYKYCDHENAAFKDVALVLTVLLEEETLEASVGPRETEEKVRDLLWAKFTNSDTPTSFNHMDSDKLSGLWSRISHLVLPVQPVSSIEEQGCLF
Sequence of Neurogenic locus notch homolog protein 2 (Homo sapiens) (Q04721 whole entry, looked up, canonical isoform): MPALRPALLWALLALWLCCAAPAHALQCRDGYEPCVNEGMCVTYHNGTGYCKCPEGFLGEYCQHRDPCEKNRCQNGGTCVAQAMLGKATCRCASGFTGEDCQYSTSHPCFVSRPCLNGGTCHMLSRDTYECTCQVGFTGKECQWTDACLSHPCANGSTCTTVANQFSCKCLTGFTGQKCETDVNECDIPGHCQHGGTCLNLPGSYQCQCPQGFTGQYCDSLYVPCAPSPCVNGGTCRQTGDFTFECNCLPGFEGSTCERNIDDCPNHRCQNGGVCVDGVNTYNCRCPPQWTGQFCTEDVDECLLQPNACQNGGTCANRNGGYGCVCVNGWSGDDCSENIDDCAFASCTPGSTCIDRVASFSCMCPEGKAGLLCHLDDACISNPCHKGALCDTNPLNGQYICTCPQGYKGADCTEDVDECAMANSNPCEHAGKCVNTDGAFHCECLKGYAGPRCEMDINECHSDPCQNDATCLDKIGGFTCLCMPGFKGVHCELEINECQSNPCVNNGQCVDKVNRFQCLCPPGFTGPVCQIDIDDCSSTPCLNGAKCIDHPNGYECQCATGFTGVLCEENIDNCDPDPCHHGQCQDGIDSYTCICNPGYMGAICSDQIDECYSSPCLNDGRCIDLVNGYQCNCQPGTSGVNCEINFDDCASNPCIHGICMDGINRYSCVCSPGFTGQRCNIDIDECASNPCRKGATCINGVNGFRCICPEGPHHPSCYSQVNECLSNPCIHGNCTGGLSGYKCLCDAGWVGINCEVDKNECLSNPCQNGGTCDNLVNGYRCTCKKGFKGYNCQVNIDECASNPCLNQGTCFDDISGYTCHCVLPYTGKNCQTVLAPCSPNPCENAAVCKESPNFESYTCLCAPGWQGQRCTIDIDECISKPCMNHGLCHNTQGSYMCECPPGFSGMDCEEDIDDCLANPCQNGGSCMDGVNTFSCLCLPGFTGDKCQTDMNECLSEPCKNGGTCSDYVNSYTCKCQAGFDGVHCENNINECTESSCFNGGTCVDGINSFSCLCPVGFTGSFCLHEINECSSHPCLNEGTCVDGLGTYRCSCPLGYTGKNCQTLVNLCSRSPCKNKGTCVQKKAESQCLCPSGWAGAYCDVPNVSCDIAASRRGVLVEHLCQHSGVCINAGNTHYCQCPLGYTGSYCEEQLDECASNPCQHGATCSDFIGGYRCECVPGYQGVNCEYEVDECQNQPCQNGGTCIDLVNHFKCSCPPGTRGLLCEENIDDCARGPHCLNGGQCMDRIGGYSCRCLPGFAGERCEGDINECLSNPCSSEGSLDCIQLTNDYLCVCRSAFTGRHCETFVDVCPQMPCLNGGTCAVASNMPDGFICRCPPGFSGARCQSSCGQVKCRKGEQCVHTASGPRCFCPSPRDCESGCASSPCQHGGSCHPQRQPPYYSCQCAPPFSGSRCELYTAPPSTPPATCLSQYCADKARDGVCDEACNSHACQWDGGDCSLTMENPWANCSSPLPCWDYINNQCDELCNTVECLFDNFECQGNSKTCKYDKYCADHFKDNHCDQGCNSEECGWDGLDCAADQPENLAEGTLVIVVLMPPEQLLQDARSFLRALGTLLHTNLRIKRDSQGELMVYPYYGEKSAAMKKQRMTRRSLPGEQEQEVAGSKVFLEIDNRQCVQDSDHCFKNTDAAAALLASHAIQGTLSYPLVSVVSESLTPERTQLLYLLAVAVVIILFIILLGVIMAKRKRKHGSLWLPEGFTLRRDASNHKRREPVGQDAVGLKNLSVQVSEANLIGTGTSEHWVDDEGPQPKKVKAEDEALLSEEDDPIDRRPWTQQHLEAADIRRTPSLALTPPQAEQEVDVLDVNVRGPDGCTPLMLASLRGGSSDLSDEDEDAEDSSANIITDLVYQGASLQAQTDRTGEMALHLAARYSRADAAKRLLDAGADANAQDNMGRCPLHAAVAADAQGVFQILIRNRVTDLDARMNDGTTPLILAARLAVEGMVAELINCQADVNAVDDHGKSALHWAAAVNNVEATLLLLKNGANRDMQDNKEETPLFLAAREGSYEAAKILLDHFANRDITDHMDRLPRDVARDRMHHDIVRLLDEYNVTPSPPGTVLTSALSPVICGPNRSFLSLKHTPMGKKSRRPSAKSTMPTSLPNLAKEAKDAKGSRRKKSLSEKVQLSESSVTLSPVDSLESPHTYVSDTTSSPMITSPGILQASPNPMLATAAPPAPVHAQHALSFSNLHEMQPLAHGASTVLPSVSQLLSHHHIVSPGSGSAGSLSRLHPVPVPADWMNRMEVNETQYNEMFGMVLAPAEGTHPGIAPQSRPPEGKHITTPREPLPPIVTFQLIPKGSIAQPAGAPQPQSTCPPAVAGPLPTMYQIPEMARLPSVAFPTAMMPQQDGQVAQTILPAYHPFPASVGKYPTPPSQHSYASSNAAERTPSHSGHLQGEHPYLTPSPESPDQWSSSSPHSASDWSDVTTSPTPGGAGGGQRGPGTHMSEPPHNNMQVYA
Sequence of Pro-neuregulin-1, membrane-bound isoform (Homo sapiens) (Q02297 whole entry, looked up, the tested form may be a part, canonical isoform): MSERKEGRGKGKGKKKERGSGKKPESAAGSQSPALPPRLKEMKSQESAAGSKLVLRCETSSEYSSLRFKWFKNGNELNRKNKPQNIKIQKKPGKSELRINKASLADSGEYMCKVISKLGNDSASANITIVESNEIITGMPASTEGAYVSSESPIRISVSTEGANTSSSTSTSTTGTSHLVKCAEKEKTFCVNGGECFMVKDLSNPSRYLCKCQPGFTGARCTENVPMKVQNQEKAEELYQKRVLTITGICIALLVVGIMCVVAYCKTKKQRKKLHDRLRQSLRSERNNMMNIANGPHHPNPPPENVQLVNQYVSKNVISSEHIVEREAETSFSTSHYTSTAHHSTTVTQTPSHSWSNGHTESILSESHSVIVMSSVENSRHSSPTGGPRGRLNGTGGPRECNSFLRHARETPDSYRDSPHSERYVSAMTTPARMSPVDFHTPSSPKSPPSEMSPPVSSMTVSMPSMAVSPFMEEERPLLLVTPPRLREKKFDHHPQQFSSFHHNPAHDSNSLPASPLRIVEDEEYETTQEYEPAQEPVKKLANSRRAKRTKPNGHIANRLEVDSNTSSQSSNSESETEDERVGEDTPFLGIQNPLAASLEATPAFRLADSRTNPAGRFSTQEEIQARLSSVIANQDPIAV

On to `Cc1cccc([C@H]2C[C@H]3C(I)=C[C@@H]2C(=O)[C@]32CO2)c1`, for which the composite z-score in experiment [1] is 0.165; in experiment [2], 0.0974; in experiment [3] it was -0.128; in [4], -0.152; in [5], -0.714; in [6] it was -0.507. In addition, the composite z-score was -0.38 in experiment [7]; -0.0256 in experiment [9]; -0.236 in experiment [10]; -0.614 in experiment [11]; -0.842 in experiment [15]; 0.0735 in experiment [17]. For the same compound, the composite z-score in experiment [18] was 0.461; in experiment [19], -0.0085; in experiment [20], -0.108. In addition, the z-score in [8] was 2.56 (inactive); in experiment [12] it was -2.5 (inactive); in [13], -20.2 (active); in experiment [14], -2.15 (inactive); in experiment [16] it was -0.2 (inactive).
Take `Cc1ccc(S[C@]2(C(=O)NCC(C)C)CC(=O)N(C3Cc4ccccc4C3)[C@@H]2c2ccc(CO)cc2I)cc1`: the composite z-score is 0.757 in experiment [1]; -0.5 in experiment [2]; -0.0238 in experiment [3]; 0.166 in experiment [4]; -1.01 in experiment [5]; 0.123 in experiment [6]. The composite z-score was -0.126 in experiment [7]; 0.962 in [9]; 0.513 in experiment [10]; -0.409 in experiment [11]; 0.724 in experiment [15]; 0.0349 in experiment [17]. Also, the figures for the composite z-score in experiment [18], in experiment [19] and in [20] were -1.45, -0.933 and -0.294, respectively. Further, the z-score in experiment [8] was -1.83 (inactive); in experiment [12] it was -0.766 (inactive); in experiment [13], -1.49 (inactive); in [14] it was 1.51 (inactive); in experiment [16], -0.0979 (inactive).
Turning to `CC(C)(C)OC(=O)CC[C@]1(C(=O)N2CCCCC2)COC(c2ccc(OCCCO)cc2)=N1`, the composite z-score in experiment [1] is 0.161; in experiment [2] it was 1.05; in experiment [3] it was 0.0159; in [4] it was 1.2; in [5], 1.6; in experiment [6], 1.35. The composite z-score was 1.15 in [7]; 0.372 in experiment [9]; 0.0373 in experiment [10]; 1.47 in experiment [11]; 3.57 in experiment [15]; 0.066 in experiment [17]. The composite z-score is 0.318 in [18], 0.79 in experiment [19] and -0.0139 in [20]. The z-score in experiment [8] is -2.51 (inactive); in experiment [12], -1.1 (inactive); in experiment [13], -0.878 (inactive); in [14], -1.57 (inactive); in [16], 0.992 (inactive).
In the case of `CCCNC(=O)[C@@]1(Sc2ccc(C)cc2)CC(=O)N(C(C)C)[C@@H]1c1ccc(CO)cc1I`, the composite z-score in experiment [1] was 1.2; in [2] it was 0.0023; in experiment [3], -0.104; in experiment [4], -0.77; in [5], -1.06; in [6], 1.98. The composite z-score was -0.0039 in experiment [7]; -0.433 in experiment [9]; -0.0994 in [10]; 1.28 in experiment [11]; 2.73 in experiment [15]; 0.0444 in experiment [17]. Besides, the results for the composite z-score in experiment [18], in [19] and in experiment [20] were -0.719, -1.2 and -0.252, respectively. In addition, the z-score in experiment [8] was -0.733 (inactive); in experiment [12], -1.08 (inactive); in [13], -0.877 (inactive); in experiment [14] it was 1.79 (inactive); in experiment [16], -0.157 (inactive).
For `[N-]=[N+]=NCc1ccccc1C[C@@]1(C(=O)N2CCCCC2)N=C(c2ccc(OCCCO)cc2)O[C@@H]1c1ccccc1CN=[N+]=[N-]`, the composite z-score in experiment [1] was 0.319; in experiment [2], 1.42; in [3] it was 0.0234; in experiment [4] it was 0.144; in experiment [5] it was 1.14; in [6], 0.698. For the same compound, the composite z-score in [7] was 0.901; in experiment [9], 0.828; in experiment [10], -0.177; in experiment [11], 1.28; in experiment [15], 2.46; in [17] it was 0.154. The composite z-score is -0.147 in experiment [18], 0.278 in [19] and -0.0833 in [20]. Further, the z-score was -3.69 (inactive) in experiment [8]; -0.364 (inactive) in [12]; 0.78 (inactive) in experiment [13]; 25.9 (active) in [14]; 0.76 (inactive) in experiment [16].
